In the library only some 3.4% were active in any assay of this set; here they are far more common.
GPR151 activ – activators of human GPR151. Q8TDV0. PathHunter beta-arrestin GPR151 cells, luminescence. activation, % at 11.2 µM. 650,000 compounds, 1% hits; in the data active = activation above about 4.9%
FBW7 activator – activators of human E3 ligase FBW7 | Q969H0 | AID 1259310 | normalized activity (activation), % at 26.1 µM | AlphaScreen FBW7–phospho-cyclin E peptide binding, activator screen | 650,000 compounds, 0.13% hits; in the data active = normalized activity above about 1.9%;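 note: purified mutant Fbw7 with reduced substrate affinity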
MITF primary – inhibitors of human MITF; inhibition, % at 2.6 µM; O75030; AID 1259374; AlphaScreen MITF homodimerization, bead proximity signal; 650,000 compounds, 0.91% hits; in the data active = inhibition above about 50%
TEAD-YAP block – TEAD-YAP interaction inhibition; HEK-TIYL cells, TEAD-Gal4/YAP UAS-luciferase luminescence; AID 1259422; inhibition, % at 9.12 µM; 640,000 compounds, 1.4% hits; in the data active = inhibition above about 32%
GPR151 confirm – confirmation of human GPR151 activators; AID 1508609; shares compounds with GPR151 activ; 6,700 tested, under 10 active; activation, % at 11.2 µM; GPR151 PathHunter beta-arrestin cells, luminescence, 90 min; % of EA-reagent control over plate median;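 active = mean percent activation across replicates above the confirmation screen cutoff of 4.91%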
GPR119 ag – counter-screen for GPR151 activators: effect on human GPR119. shares compounds with GPR151 activ. GPR119 PathHunter beta-arrestin cells, luminescence, 90 min; 0 = compound-well median, 100 = enzyme-acceptor control. activation, % at 11.2 µM. 6,700 compounds, 0.3% hits. AID 1508611;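 active = mean percent activation in the counterscreen above 29.09%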;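 note: counterscreen on off-target GPR119 to flag nonselective hits from the GPR151 activator screen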
Target sequence (Q8TDV5 whole entry, looked up): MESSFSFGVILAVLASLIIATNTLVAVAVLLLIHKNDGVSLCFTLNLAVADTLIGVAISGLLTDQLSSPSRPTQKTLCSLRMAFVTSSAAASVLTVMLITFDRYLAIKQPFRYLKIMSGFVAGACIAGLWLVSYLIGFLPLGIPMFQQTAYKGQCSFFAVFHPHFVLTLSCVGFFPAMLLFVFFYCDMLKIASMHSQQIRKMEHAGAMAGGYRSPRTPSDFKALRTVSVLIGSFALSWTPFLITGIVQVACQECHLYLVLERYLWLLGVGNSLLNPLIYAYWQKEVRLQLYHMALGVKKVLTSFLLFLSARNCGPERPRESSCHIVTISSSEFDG
Each line names hits and unclear results; the compound was inactive in the other large screens (follow-up assays come after a bar, where shown).

CC(C)P(=O)(Nc1ccccc1)C(C)C	GPR151 activ 8.0 | GPR151 confirm inactive | GPR119 ag inactive
O=C(c1ccc2c(c1)ncn2C1CCCCCC1)N1CCC2(CC1)OCCO2	none
O=c1c(-c2ccccc2)coc2c(CN3CCCCC3)c(O)ccc12	GPR151 activ 5.1 | GPR151 confirm inactive | GPR119 ag inactive
CCCC[N+]12CCC(CC1)C(C(=O)c1cccs1)C2 (stereo not drawn)	GPR151 activ 5.8 | GPR151 confirm inactive | GPR119 ag inactive
CCN(CC)c1ccc(/C=C\[N+](=O)[O-])c(C)c1	GPR151 activ 6.7 | GPR151 confirm inactive | GPR119 ag inactive
N#Cc1c(Cl)c(Cl)nc(N2CCCNCC2)c1Cl	GPR151 activ 6.1 | GPR151 confirm inactive | GPR119 ag inactive
CCN1CCN(Cc2ccc(O)c(OC)c2)CC1	none

Screening data (PubChem)
